Source: PubChem
Pf growth 48h: P. falciparum growth inhibition at 48 hours (one generation); P. falciparum luciferase growth in erythrocytes, 48 h; Potency, µM (highest dose often 28.7 µM), for the others: at the top dose activity change, negative = inhibition, actives largely listed as inhibitors; hit rate 5.9% among 310,000; AID 504832; further: potency means the concentration at half of the fitted maximal effect; on the % scale 0 is the no-effect control and ±100 the full control effect
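Cell-based growth assay: transgenic P. falciparum expressing firefly luciferase, cultured in red cells within RPMI 1640 containing 0.5% w/v Albumax, 24 mM bicarbonate and gentamycin. A drop in luciferase activity indicates inhibition.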
Pf growth 96h: P. falciparum growth inhibition at 96 hours; hit rate 6.9% among 320,000; Potency, µM (titrated, usually from 28.7 µM), without a hit: top-dose activity change, negative = inhibition, usual class: inhibitors; P. falciparum luciferase reporter growth, 96 h; further: potency means the concentration at half of the fitted maximal effect; on the % scale 0 is the no-effect control and ±100 the full control effect
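Parasite growth measured via integrated firefly luciferase reporter in P. falciparum. Infected erythrocytes at 2% hematocrit, 0.05% parasitemia final were treated 96 hours at 37 C under 5% CO2, and luminescence was read.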
Shiga toxin inh: inhibitors of Shiga toxin in Vero cells; inhibition, % at 38.7 µM; hit rate 9.2% among 290,000; Vero cells, Shiga toxin protein synthesis inhibition reporter; AID 2315; in the data active means inhibition mostly above about 28%, no sharp cut-off; inactive means mostly below about 43%; further: 0% is about no effect
Cycloheximide cs: affects cycloheximide protein synthesis inhibition readout, counter-screen; AID 2314; cell reporter, cycloheximide protein synthesis inhibition counterscreen; hit rate 12% among 300,000; max response, %; in the data active means max response mostly above about 13%, no sharp cut-off; inactive means mostly below about 14%; further: read at 38.3 µM for the half of the compounds with a filed dose; 0% is about no effect
HCMV antiviral: blocks human cytomegalovirus replication. HFF cells, HCMV-luciferase reporter, 72 h; hits give low values. activity change, negative = inhibition, % at 57.5 µM. hit rate 4.5% among 410,000. AID 1259415; in the data active means activity change below about -60%; inconclusive means no clear call, values can overlap the other calls; inactive means above about -39%; further: on the % scale 0 is the no-effect control and ±100 the full control effect
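Compounds were evaluated in HFFs infected with an HCMV luciferase reporter virus (MOI 1 PFU/cell). Luciferase in lysates collected 72 h post infection served as the replication measure.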
An asterisk follows results filed as active; ! = a repeat was not active. Sampled rows, rich in hits. Any-hit rate of the full collection: about 20%. Unless noted, the call rests on the fitted dose curve; in most records, active means well fitted inhibition curve with a large enough effect; inconclusive means small, poorly fitted or top-dose-only effect, or another doubt; inactive means no such curve, though single readings can be large or run the other way.

`C=CCN1C(=O)C(CC(C)C)NC1=S` (centres undefined) gave Pf growth 48h -18%, Pf growth 96h 0.54µM*!, Shiga toxin inh -6 and Cycloheximide cs -1.
O=C([C@H](Cc1ccccc1)NS(=O)(=O)c1ccc(Cl)cc1)N1CC[C@@]2(O)CCCC[C@H]2C1 was read as Pf growth 48h 13µM*, Pf growth 96h inconclusive, Shiga toxin inh -3, Cycloheximide cs -2 and HCMV antiviral -37.
CC(=O)Nc1cccc(C(=O)/C=C/c2ccc(F)cc2)c1 was read as Pf growth 48h -10%, Pf growth 96h inconclusive, Shiga toxin inh 41, Cycloheximide cs 29* and HCMV antiviral -99*.
COC(=O)c1cccc(Cn2cc([N+](=O)[O-])cn2)c1 was read as Pf growth 48h -11%, Pf growth 96h 3.7µM*, Shiga toxin inh -9 and Cycloheximide cs 2.
For N=C1c2ccccc2CN1NC(=O)c1ccccc1 the results were Pf growth 48h 51%, Pf growth 96h 98%, Shiga toxin inh 37, Cycloheximide cs 7 and HCMV antiviral 19.
For O=C(Nc1nnc(Cc2ccccc2)s1)Nc1ccccc1F the results were Pf growth 48h -39%, Pf growth 96h 15µM*, Shiga toxin inh -2, Cycloheximide cs 10 and HCMV antiviral 27.
Cc1ccc(SCC(=O)Nc2ccccc2C(=O)N2CCOCC2)cc1 was read as Pf growth 48h -19%, Pf growth 96h -45%, Shiga toxin inh 3, Cycloheximide cs 6 and HCMV antiviral -71*.
O=C(CC1(O)C(=O)N(CCc2ccccc2)c2ccc(Br)cc21)c1ccccc1 (centres undefined) was read as HCMV antiviral -28.
`CN(C)CCCNC(=O)c1ccc(Oc2ccccc2)cc1` gave Pf growth 48h 17%, Pf growth 96h 3%, Shiga toxin inh -10, Cycloheximide cs -2 and HCMV antiviral inconclusive.
For COc1ccc(CN(C)CC2CCCN(CCc3ccc(F)cc3)C2)cc1OC (centres undefined) the results were Pf growth 48h inconclusive, Pf growth 96h 4.7µM*, Shiga toxin inh -12, Cycloheximide cs -3 and HCMV antiviral 0.
`CCN(CC)CCCNC(=O)c1c(C)oc2ncnc(N3CCOCC3)c12` gave HCMV antiviral 27.
Screening Cc1cc(NC(=O)c2c(F)cccc2F)n(-c2nc3ccccc3[nH]2)n1 returned Pf growth 48h 7.4µM*, Pf growth 96h -94%, Shiga toxin inh 19, Cycloheximide cs 3 and HCMV antiviral -89*.
Screening COc1ccc(/C=N/NC(=O)c2ccoc2C)cc1OC returned Pf growth 48h 70%, Pf growth 96h 14%, Shiga toxin inh 115*, Cycloheximide cs 43* and HCMV antiviral 24.
For Cc1ccc(NC(=O)CNS(=O)(=O)c2cccs2)cc1F the results were Pf growth 48h 32%, Shiga toxin inh 79*, Cycloheximide cs 80* and HCMV antiviral 9.
COc1ccccc1CNC(=O)CN(Cc1ccc(Cl)cc1)S(C)(=O)=O was read as Pf growth 48h 0%, Pf growth 96h 23%, Shiga toxin inh -8, Cycloheximide cs -1 and HCMV antiviral -19.
For Cc1ccc(/C=N/NC(=O)c2ccc(OC3CCCC3)cc2)o1 the results were Pf growth 48h 0%, Pf growth 96h inconclusive, Shiga toxin inh 1, Cycloheximide cs 13 and HCMV antiviral 6.
For CSc1ccc(CNC(=O)c2ccc(NC(=O)c3nsc4ccccc34)cc2)cc1 the results were HCMV antiviral -96*.
For CCN(c1ccccc1)c1nnc(NC(=O)Nc2ccc(Br)cc2)s1 the results were HCMV antiviral 1.
S=C(NCC1COc2ccccc2O1)Nc1ccccc1 (centres undefined) was read as Pf growth 48h 1%, Pf growth 96h inconclusive, Shiga toxin inh 5, Cycloheximide cs 6 and HCMV antiviral 27.
For O=C(N/N=C/c1ccc2c(c1)OCO2)C(=O)Nc1ccccc1Cl the results were Pf growth 48h 73%, Pf growth 96h -29%, Shiga toxin inh 23, Cycloheximide cs -2 and HCMV antiviral 4.
COc1ccc(-c2csc(C(C)(O)c3cccnc3)n2)cn1 (centres undefined) was read as HCMV antiviral -12.
Screening O=C(Nc1ccccc1Cl)c1cc(C2CCCCN2C(=O)c2ccccc2)on1 (centres undefined) returned HCMV antiviral -8.
For Cc1nc2nc[nH]n2c(=O)c1CCC(=O)Nc1ccc(F)cc1 the results were HCMV antiviral -2.
For CC(C)(C)c1ccc(C(=O)NCCN2CCCC2)cc1 the results were Pf growth 48h 14%, Pf growth 96h 17%, Shiga toxin inh -4, Cycloheximide cs 2 and HCMV antiviral inconclusive.
COc1ccc(NC(=O)c2cc(-c3ccccc3Cl)on2)cc1 was read as Pf growth 48h inconclusive, Pf growth 96h inconclusive, Shiga toxin inh 130*, Cycloheximide cs 44* and HCMV antiviral 19.
`CC(=O)Nc1ccc(N=Nc2c(C)[nH]n(C(N)=S)c2=O)cc1` gave Pf growth 48h -1%, Pf growth 96h inconclusive, Shiga toxin inh 88*, Cycloheximide cs 34* and HCMV antiviral -30.
`CCOc1ccc(Nc2nc3c(S(=O)(=O)c4ccc(CC)cc4)nnn3c3ccc(Cl)cc23)cc1` gave HCMV antiviral 3.
Screening CCN(C(=O)c1cc2c(=O)n3ccccc3nc2n1C)C1CCCCC1 returned Pf growth 48h -3%, Pf growth 96h 17%, Shiga toxin inh 61*, Cycloheximide cs 37* and HCMV antiviral 5.
Screening C=Cc1ccc(Cn2c(=O)n(CC3CCC(C(=O)NC(C)C)CC3)c(=O)c3sccc32)cc1 (centres undefined) returned HCMV antiviral -8.
CC1(C(=O)NCc2ccccc2)CSCC(=O)N1CCOc1ccccc1 (centres undefined) was read as HCMV antiviral -11.
C(=C\c1ccncc1)/c1ccncc1 was read as Pf growth 48h -7%, Pf growth 96h -12%, Shiga toxin inh -1, Cycloheximide cs -2 and HCMV antiviral -40.
O=C(Cn1nc(C(=O)O)c2ccccc2c1=O)c1cc(F)ccc1F was read as Pf growth 48h 14%, Pf growth 96h -5%, Shiga toxin inh 22, Cycloheximide cs 12 and HCMV antiviral 0.
For CCc1nc(Nc2ccc3c(c2)OCO3)c2oc3ccccc3c2n1 the results were Pf growth 48h inconclusive, Pf growth 96h inconclusive, Shiga toxin inh 62*, Cycloheximide cs 12* and HCMV antiviral -23.
Screening Cc1cc(C)cc(NC(=O)CS(=O)(=O)c2cccc3nsnc23)c1 returned Pf growth 48h 9%, Pf growth 96h 1%, Shiga toxin inh -8, Cycloheximide cs -2 and HCMV antiviral -31.
Fc1cccc(Cc2c(C3CCCCC3)nc3ccc(Cl)cn23)c1 was read as HCMV antiviral -4.
For COc1ccc(C)cc1NC(=O)C/C(C)=N/NC(=O)Cc1cccc2ccccc12 the results were Pf growth 48h -13%, Pf growth 96h 20%, Shiga toxin inh -3, Cycloheximide cs -5 and HCMV antiviral 9.
